This note sets out measurements from PubChem BioAssay.

Molecules are shown by their SMILES. Measured potencies and affinities stand elsewhere. Activity calls are given as the source filed them.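 The calls were made as follows, unless noted: active = a dose-response fit showing signal loss, with half-maximal concentration no higher than twice the top tested dose; inconclusive = flat fit between 30% and 70% signal loss, or poor fit; inactive = the rest.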

One assay can be described thus: C. neoformans lysis by adenylate kinase leakage – AK release luminescence, cherry-picks, dose response (AID 687000;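 active = fitted dose curve reaches 40% lysis signal rise at or below the highest valid concentration tested for that sample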;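 also: luminescent detection of adenylate kinase leaking from lysed yeast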). The following applies: 4 h, 100% = twice the neutral-control signal; series mostly up to 15 µM.
In the case of `CC1CCCCN1C(=O)CSc1nc(C2CC2)nc2c1cnn2-c1ccccc1` (stereo unspecified), the molecule was called inactive.

Consider `Cc1cccc(C)c1NC(=O)C(CCc1ccccc1)N1CCC(c2ccccc2)CC1` (stereo unspecified), for which the molecule was called inactive.

As to `C[C@@H]1CN([C@@H](C)CO)C(=O)Cc2cc(NC(=O)Nc3cccc4ccccc34)ccc2O[C@@H]1CN(C)S(=O)(=O)c1cccs1`, the result was inactive.

As to `CNC(=O)CN(c1ccc(C)cc1)S(=O)(=O)c1ccccc1`, the result was inactive.

`C[C@H](CO)N1C[C@H](C)[C@H](CN(C)Cc2ccccc2)Oc2cc(C#Cc3ccccn3)ccc2S1(=O)=O`: the call was inactive.

Take `COCCNC(=O)C[C@H]1C=C[C@@H](NS(=O)(=O)c2ccc(C)cc2)[C@H](CO)O1`: the call was inactive.

In the case of `Cc1cccc(-c2ccc([C@@H]3[C@H]4CN(C(=O)c5ccc6c(c5)OCO6)CCCCN4[C@H]3CO)cc2)c1`, the call was inactive.

Consider `COc1ccc(N(CC(=O)NCCSCc2ccc(C)cc2)S(=O)(=O)c2ccccc2)cc1`, for which the molecule was classed as inactive.

With `C[C@H](CO)N1C[C@H](C)[C@@H](CN(C)Cc2ccncc2)Oc2ccc(NC(=O)CCC(F)(F)F)cc2C1=O`, the molecule was classed as inactive.

On to `CO[C@@H](CN(C)Cc1cc(F)ccc1F)[C@@H](C)CN([C@H](C)CO)S(=O)(=O)c1ccc(F)cc1`, for which the molecule was called inactive.

As to `O=C(CN1CCOCC1)N1CC[C@@H]2[C@@H](CO)Nc3ccc(-c4ccccc4F)cc3[C@@H]21`, the molecule was classed as inactive.

Take `C[C@@H]1CN([C@H](C)CO)C(=O)c2cccc(NC(=O)Nc3ccccc3)c2O[C@@H]1CN(C)Cc1ccc(Cl)c(Cl)c1`: the molecule was called inactive.

For the molecule `CN1C(=O)c2cc(NC(=O)Nc3ccc(Cl)cc3)ccc2OC[C@H]2O[C@@H](CC(=O)NCCN3CCCCC3)CC[C@@H]21`, the result was inactive.

`C[C@@H]1CN([C@@H](C)CO)S(=O)(=O)c2ccc(C#CC3CC3)cc2O[C@H]1CN(C)CC1CCOCC1`: the call was inactive.

Consider `C[C@@H]1CCCCO[C@H](CN(C)Cc2ccc3c(c2)OCO3)[C@H](C)CN([C@H](C)CO)C(=O)c2cc(NC(=O)Nc3cccc4ccccc34)ccc2O1`, for which the result was inactive.

Consider `N#Cc1ccc(-c2ccc3c(c2)[C@H]2[C@H](CCN2C(=O)Cc2ccccc2)[C@@H](CO)N3)cc1`, for which the outcome was inactive.

Another assay in a line: viability loss in HepG2 hepatoma cells – cell-based, cherry-picks, set 2, cytotoxicity control, dose response (AID 687002). The following applies: ATP luminescence (CellTiter-Glo), 48 h; series mostly up to 26 µM. (In general: In ATP-based viability assays light output follows the ATP content of the culture.)
Turning to `C[C@@H]1CN([C@@H](C)CO)C(=O)c2cccc(NS(C)(=O)=O)c2O[C@@H]1CN(C)C(=O)Nc1ccc2c(c1)OCO2`, the outcome was inactive.

Regarding `CCCC#Cc1ccc2c(c1)O[C@H](CN(C)CCC)[C@H](C)CN([C@@H](C)CO)S2(=O)=O`, the molecule was called inactive.

For the molecule `CCC(=O)N(C)C[C@H]1Oc2cc(-c3ccccc3)ccc2S(=O)(=O)N([C@H](C)CO)C[C@H]1C`, the molecule was called inactive.

`CO[C@H]1CN(C)C(=O)c2cc(NS(=O)(=O)CC(F)(F)F)ccc2OC[C@@H](C)N(Cc2cccnc2)C[C@@H]1C`: the molecule was called inactive.

For the molecule `CCCN1CCCC[C@H]1C(=O)Nc1c(C)cccc1C`, the molecule was classed as inactive.

Turning to `COc1ccccc1C(=O)Nc1ccc2c(c1)C(=O)N(C)C[C@H](OC)[C@@H](C)CN(CC1CC1)[C@@H](C)CO2`, the outcome was inactive.

Regarding `CC(C)NC(=O)Nc1ccc2c(c1)C(=O)N([C@@H](C)CO)C[C@H](C)[C@@H](CN(C)Cc1ccc3c(c1)OCO3)OCCCC[C@@H](C)O2`, the molecule was called inactive.

Consider `C[C@@H]1CN([C@@H](C)CO)C(=O)c2c(c3ccccc3n2C)-c2ccccc2CO[C@@H]1CN(C)S(=O)(=O)c1ccc(Cl)cc1`, for which the result was inactive.

Regarding `C[C@@H]1CN([C@@H](C)CO)C(=O)CCCn2nncc2CO[C@@H]1CN(C)Cc1cccc(C(F)(F)F)c1`, the molecule was called inactive.

In the case of `C[C@@H](NC(=O)C[C@@H]1CC[C@@H]2[C@H](COC[C@H](O)CN2Cc2cc(F)ccc2F)O1)c1ccccc1`, the result was inactive.

In the case of `COc1cc(C(=O)Oc2ccccc2N)cc(OC)c1OC`, the molecule was called inactive.

With `COc1cccc(-c2cn(CC[C@@H]3CC[C@@H](NC(C)=O)[C@H](CO)O3)nn2)c1`, the molecule was classed as inactive.

Turning to `O=S(=O)(c1ccc(F)cc1)N1C[C@@H]2[C@H](c3ccccc31)[C@@H](CO)N2Cc1ccccc1Cl`, the molecule was classed as inactive.

For the molecule `COc1cccc(S(=O)(=O)Nc2ccc3c(c2)OC[C@H](C)NC[C@@H](C)[C@H](OC)CN(C)C3=O)c1`, the call was inactive.

In the case of `CC(C)NC(=O)Nc1ccc2c(c1)CC(=O)N([C@@H](C)CO)C[C@@H](C)[C@@H](CN(C)Cc1ccc(Oc3ccccc3)cc1)O2`, the result was inactive.

For `C[C@@H]1CN([C@H](C)CO)C(=O)c2c(c3ccccc3n2C)-c2ccccc2CO[C@H]1CN(C)S(=O)(=O)c1ccc(Cl)cc1`, the result was inactive.

For `COc1cccc(S(=O)(=O)N2C[C@@H](O)COC[C@H]3O[C@H](CC(=O)Nc4ccccc4)CC[C@@H]32)c1`, the molecule was called inactive.

With `O=C1CCC(C(=O)Nc2cccc(C(F)(F)F)c2)N1` (stereo unspecified), the outcome was inactive.

For the molecule `C[C@H]1CCCCO[C@H](CN(C)C(=O)Nc2ccc(F)cc2)[C@@H](C)CN([C@@H](C)CO)C(=O)c2cc(NS(=O)(=O)c3ccc(Cl)cc3)ccc2O1`, the molecule was classed as inactive.

In the case of `COc1ccc(C#Cc2ccc3c(c2)O[C@@H](CN(C)C(C)=O)[C@@H](C)CN([C@H](C)CO)S3(=O)=O)cc1`, the result was inactive.

Turning to `CC(C)NC(=O)Nc1ccc2c(c1)CC(=O)N([C@H](C)CO)C[C@H](C)[C@H](CN(C)S(=O)(=O)c1ccc(Cl)cc1)O2`, the molecule was classed as inactive.

Regarding `C[C@H]1CN([C@@H](C)CO)S(=O)(=O)c2ccc(C#Cc3cccc(F)c3)cc2O[C@@H]1CN(C)C(=O)NC1CCCCC1`, the molecule was called inactive.

Regarding `O=C(Nc1ccccc1)N1CCCCN2[C@H](CO)[C@@H](c3ccc(C#CC4CC4)cc3)[C@@H]2C1`, the molecule was called inactive.

In the case of `O=C(C1CCOCC1)N1CC[C@@H]2[C@H]1c1cc(Br)ccc1N[C@@H]2CO`, the result was inactive.

Take `CC1CCCCN1C(=O)CSc1nc(C2CC2)nc2c1cnn2-c1ccccc1` (stereo unspecified): the molecule was called inactive.

On to `Cc1cccc(C)c1NC(=O)C(CCc1ccccc1)N1CCC(c2ccccc2)CC1` (stereo unspecified), for which the result was inactive.

`C[C@@H]1CN([C@@H](C)CO)C(=O)Cc2cc(NC(=O)Nc3cccc4ccccc34)ccc2O[C@@H]1CN(C)S(=O)(=O)c1cccs1`: the call was inactive.

On to `CNC(=O)CN(c1ccc(C)cc1)S(=O)(=O)c1ccccc1`, for which the molecule was classed as inactive.

Regarding `C[C@H](CO)N1C[C@H](C)[C@H](CN(C)Cc2ccccc2)Oc2cc(C#Cc3ccccn3)ccc2S1(=O)=O`, the result was inactive.

In the case of `COCCNC(=O)C[C@H]1C=C[C@@H](NS(=O)(=O)c2ccc(C)cc2)[C@H](CO)O1`, the molecule was called inactive.

On to `Cc1cccc(-c2ccc([C@@H]3[C@H]4CN(C(=O)c5ccc6c(c5)OCO6)CCCCN4[C@H]3CO)cc2)c1`, for which the molecule was classed as inactive.

In the case of `COc1ccc(N(CC(=O)NCCSCc2ccc(C)cc2)S(=O)(=O)c2ccccc2)cc1`, the call was inactive.

Take `C[C@H](CO)N1C[C@H](C)[C@@H](CN(C)Cc2ccncc2)Oc2ccc(NC(=O)CCC(F)(F)F)cc2C1=O`: the molecule was called inactive.

On to `CO[C@@H](CN(C)Cc1cc(F)ccc1F)[C@@H](C)CN([C@H](C)CO)S(=O)(=O)c1ccc(F)cc1`, for which the molecule was classed as inactive.

Regarding `O=C(CN1CCOCC1)N1CC[C@@H]2[C@@H](CO)Nc3ccc(-c4ccccc4F)cc3[C@@H]21`, the molecule was called inactive.

As for `C[C@@H]1CN([C@H](C)CO)C(=O)c2cccc(NC(=O)Nc3ccccc3)c2O[C@@H]1CN(C)Cc1ccc(Cl)c(Cl)c1`, the outcome was inactive.

Take `CN1C(=O)c2cc(NC(=O)Nc3ccc(Cl)cc3)ccc2OC[C@H]2O[C@@H](CC(=O)NCCN3CCCCC3)CC[C@@H]21`: the molecule was called inactive.

Take `C[C@@H]1CN([C@@H](C)CO)S(=O)(=O)c2ccc(C#CC3CC3)cc2O[C@H]1CN(C)CC1CCOCC1`: the outcome was inactive.

For the molecule `C[C@@H]1CCCCO[C@H](CN(C)Cc2ccc3c(c2)OCO3)[C@H](C)CN([C@H](C)CO)C(=O)c2cc(NC(=O)Nc3cccc4ccccc34)ccc2O1`, the call was inactive.

As to `N#Cc1ccc(-c2ccc3c(c2)[C@H]2[C@H](CCN2C(=O)Cc2ccccc2)[C@@H](CO)N3)cc1`, the molecule was classed as inactive.
